Test results: the GenesisPotency data set
In all, about 500 compounds went through this assay and about 40 (8%) were called active.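 How the source made its calls: active means mean IC50 below 20 µM in each of the two panels, so potent in both; inactive means the rest.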 The list is a sample of the results.

Each compound was assayed against T1, Neuropilin-1, Homo sapiens (UniProt O14786) (assay: blockers of CendR peptide binding to NRP-1 – biochemical, FP and AlphaScreen panel, dose response (AID 651650)).
T1 sequence (whole entry): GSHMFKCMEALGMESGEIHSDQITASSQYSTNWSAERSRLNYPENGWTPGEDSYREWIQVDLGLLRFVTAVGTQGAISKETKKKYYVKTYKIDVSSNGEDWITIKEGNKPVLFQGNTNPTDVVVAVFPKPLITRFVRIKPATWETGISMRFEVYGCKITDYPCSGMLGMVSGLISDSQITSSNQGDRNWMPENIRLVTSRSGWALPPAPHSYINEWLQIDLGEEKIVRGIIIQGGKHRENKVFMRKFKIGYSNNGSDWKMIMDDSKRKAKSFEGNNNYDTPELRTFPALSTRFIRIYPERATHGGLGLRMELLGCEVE
For `Cn1c(=O)c2[nH]c(COc3ccccc3)nc2n(C)c1=O`, the outcome was “inactive”.
